Only some compounds are listed: those with a hit (about 3.9% of all), similar ones and a draw of the others.
HT1080 IDH1KD tx: kills HT-1080 cells with IDH1 knockdown; HT-1080 IDH1 knockdown viability, ATP luminescence, 48 h; Potency, µM (series often up to 46.1 µM), inactives show at the top dose activity, negative = toxicity, usual class: cytotoxic; 2% of 360,000 active; AID 686971;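 note: 0% = DMSO wells and -100% = cell-free medium wells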
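Cytotoxicity counter-line: IDH1KD HT-1080, 48 h, CellTiter-Glo. Curves classed by r2, magnitude and activity.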
ATXN2 expr inh: ATXN2 expression inhibition; Potency, µM (doses to about 57 µM), for the others: at the top dose activity change, negative = inhibition, actives largely listed as inhibitors; 0.72% of 360,000 active; AID 1745845; HEK-293 ATXN2-luciferase reporter, luminescence, 24 h; note: % is set by controls: 0 for no effect and ±100 for the full control effect; nearly all actives have a fitted effect of over 55% in size
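qHTS (up to 57 uM final) was run with 24 h compound exposure of reporter cells at 37 °C. Each well was multiplexed: SteadyGlo luminescence measured ATXN2-luciferase expression after a fluorogenic Gly-Phe-AFC viability readout (25 uM final).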
HT1080NT lethal: kills 2HG-producing HT-1080-NT fibrosarcoma cells; Potency, µM (doses to about 46.1 µM), without a hit: at the top dose activity, negative = less viability, actives largely listed as cytotoxic; HT-1080-NT fibrosarcoma viability, CellTiter-Glo ATP luminescence, 48 h; 1.6% of 360,000 active; AID 686970;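 note: NT is the 2HG producing partner of a matched IDH1 knockdown line; 0% = DMSO-treated cells and -100% = media-only wells without cells; nearly all actives have a fitted effect of over 55% in size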
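Compounds were tested in concentration-response format on HT-1080-NT cells for 48 hours at 37 degrees C. Cell viability came from CellTiter-Glo luminescence; curves were classified by r2, response magnitude and activity.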
S2 tox: viability counter-screen for ATXN expression inhibitors | 0.49% of 400,000 active | AID 651635 | S2 cells (HEK-293 line with an ATXN2-luciferase reporter) viability, CellTiter-Fluor protease fluorescence, 24 h | Potency, µM (top dose mostly 56.7 µM), actives largely listed as cytotoxic; note: nearly all actives have a fitted effect of over 40% in size
TGFb inhibitor: blocks TGF-b signaling. Potency, µM (doses to about 46.1 µM), without a hit: at the top dose activity, negative = inhibition, most hits filed as inhibitors. 1.2% of 410,000 active. AID 588855. HepG2 CAGA-GFP TGF-b/SMAD3 reporter, GFP fluorescence, 18 h; TGF-beta stimulated, 500 pg/mL final; note: % is set by controls: 0 for no effect and ±100 for the full control effect; nearly all actives have a fitted effect of over 65% in size
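TGF-beta reporter screen: HEPG2 CAGA-GFP, 1% FBS, 500 pg/mL TGF-beta final, 18 h; per-cell GFP summed per well; curves fitted and categorized by class.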
HepG2 viability: counter-screen for TGF-b inhibitors: cytotoxicity in HepG2 cells; HepG2 CAGA-GFP viability, ATP luminescence, 18 h; Potency, µM (series often up to 46.1 µM), without a hit: top-dose activity change, negative = cytotoxicity, hits mostly cytotoxic; 0.76% of 410,000 active; AID 588856
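CellTiter-Glo luminescence gave cytotoxicity after 18 hours at 37 degrees C. The cells were HepG2 CAGA-GFP in 1% FBS DMEM, stimulated with 500 pg/mL TGF-beta after compound addition. %Activity was normalised to no-cell wells (complete cell-killing) and DMSO (no toxicity), and curves were fitted and classified.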
The depositor's hits bear a star; i = inactive; ? = inconclusive; . = no result shown; [ ] = another dose, or the depositor's remark. Calls come from the whole dose curve; as a rule, active = well fitted curve in the direction sought with a large enough effect; inconclusive = small, poorly fitted or top-dose-only effect, or another doubt; inactive = no such curve, though single readings can be large; an effect the other way counts as inactive or inconclusive. Potency is the fitted concentration of half-maximal effect.

SMILES	HT1080 IDH1KD tx	ATXN2 expr inh	HT1080NT lethal	S2 tox	TGFb inhibitor	HepG2 viability
COCCCNC(=S)N1CCN(c2nc(-c3ccc(F)cc3)cs2)CC1	-17.0%	?	?	i	?	-30.4%
COc1ccc(NCc2cc3ccc(OC)cc3n(CC(=O)Nc3cccc(OC)c3)c2=O)cc1	.	2.4%	.	i	-14.4%	-15.8%
CCOC(=O)c1sc2nc(CSc3ccccc3)nc(N3CCCN(C)CC3)c2c1C	-23.3%	.	-14.5%	35.5µM*	-8.4%	-14.5%
Cc1ccc(/C=N/n2c(-c3ccccc3)csc2=S)cc1	.	-1.3%	.	i	.	.
COc1ccc(OC)c(N(CCN2C(=O)c3ccccc3C2=O)C(=O)CCl)c1	16.4µM*	.	?	1.58µM*	?	-55.7%
C=CC[C@H](c1ccc(F)cc1)N(CC(C)C)S(=O)(=O)C=C	.	.	.	.	-27.4%	-15.9%
N#CC1=C(N)OC2=C(CC/C2=C\c2ccccc2Cl)C1c1ccccc1Cl (configuration not stated)	3.9%	.	0.9%	.	11.2µM*	-27.6%
CCN1/C(=C/c2cccc[n+]2C)Sc2ccc(OC)cc21	?	.	?	i	3.98µM*	-18.3%
Cc1sc2nc(CN3CCCC3)nc(N3CCN(S(=O)(=O)c4cccs4)CC3)c2c1C	16.4µM*	-20.7%	?	?	0.5%	-30.9%
COC(=O)N/N=C/c1cn(Cc2ccc(F)cc2)c2ccccc12	-13.6%	-21.1%	-5.3%	i	5.01µM*	-53.3%
CCOc1cc(/C=N\NC(=O)c2ccc(NC(=O)CC)cc2)ccc1OC(=O)c1ccccc1	2.3%	20µM*	-4.7%	?	0.0%	-2.1%
COc1ccc(-c2cc(C3CCN(CC(O)C(F)(F)F)CC3)[nH]n2)cc1 (configuration not stated)	1.9%	.	-3.1%	i	-19.2%	-34.0%
O=C(Cn1nc(-c2ccc(Cl)cc2)c2ccccc2c1=O)Nc1cccc(C(F)(F)F)c1	.	-30.5%	.	?	11.2µM*	-31.1%
CC(C)(C)C1=CC(=O)C(=O)C(C(C)(C)C)=C1	?	.	?	12.6µM*	15.8µM*	-87.9%
COc1ccc(C2c3ccc(O)cc3Oc3ncn(Cc4ccco4)c(=N)c32)cc1OC (configuration not stated)	?	-1.4%	?	i	-5.9%	-15.4%
Cc1ccccc1C(=O)n1nc(-c2ccco2)nc1NCc1cccs1	.	3.8%	.	i	36.2%	6.0%
CCC(=O)N(Cc1cc(=O)[nH]c2ccccc12)c1ccccc1	-7.2%	6.3%	-7.2%	i	-1.1%	-3.5%
O=C(O)CSc1cc(NS(=O)(=O)c2ccc(Cl)cc2)c2ccccc2c1O	25.9µM*	?	?	i	?	6.31µM*
CCOC(=O)c1cc(-c2ccc(OC)c(S(=O)(=O)N3CCN(c4ccccc4)CC3)c2)on1	.	.	.	.	-19.7%	0.1%
COC(=O)c1ccc2nc(-c3ccco3)c(Cc3ccc(C)cc3)n2c1	?	15.4%	?	i	?	-0.2%
CCN(CC)S(=O)(=O)c1cccc(C(=O)Nc2nc3cc4c(cc3s2)OCCO4)c1	?	?	11.2µM*	?	-26.5%	-24.4%
COc1ccc(C(=O)Oc2cc(-c3ccc(OC)c(OC)c3)cc(=O)c3c(C)oc(C)c23)cc1	.	-21.8%	.	i	-5.2%	-7.1%
CN(C)c1ccc(CC(=O)N2CCCC(c3cc(C(=O)Nc4ccc(C(C)(C)C)cc4)no3)C2)cc1 (configuration not stated)	10.3µM*	?	-17.0%	?	30.0%	-3.3%
CCOC(=O)C(NC(=O)c1ccccc1Cl)(Nc1ccc(C)c(C)c1)C(F)(F)F (configuration not stated)	-0.3%	7.0%	0.8%	i	-20.1%	-8.2%
O=C1c2ccccc2-c2onc3ccc(N4CCCC4)c1c23	?	?	?	23.8µM*	?	-92.0%
Cn1c(O)c(N=NC(=O)c2cc(-c3cccs3)nc3ccccc23)c2ccccc21	-19.0%	-24.2%	-8.4%	?	?	-11.0%
